LmPK inh: blocks Leishmania mexicana pyruvate kinase activity; Potency, µM (highest dose often 57.5 µM), inactives show top-dose activity change, negative = inhibition, hits mostly inhibitors; 0.37% of 290,000 active; Q27686; purified LmPK, Kinase-Glo ATP luminescence, 1 h; note: potency is the fitted concentration of half-maximal effect; % is set by controls: 0 for no effect and ±100 for the full control effect
Target sequence (Q27686 whole entry, looked up): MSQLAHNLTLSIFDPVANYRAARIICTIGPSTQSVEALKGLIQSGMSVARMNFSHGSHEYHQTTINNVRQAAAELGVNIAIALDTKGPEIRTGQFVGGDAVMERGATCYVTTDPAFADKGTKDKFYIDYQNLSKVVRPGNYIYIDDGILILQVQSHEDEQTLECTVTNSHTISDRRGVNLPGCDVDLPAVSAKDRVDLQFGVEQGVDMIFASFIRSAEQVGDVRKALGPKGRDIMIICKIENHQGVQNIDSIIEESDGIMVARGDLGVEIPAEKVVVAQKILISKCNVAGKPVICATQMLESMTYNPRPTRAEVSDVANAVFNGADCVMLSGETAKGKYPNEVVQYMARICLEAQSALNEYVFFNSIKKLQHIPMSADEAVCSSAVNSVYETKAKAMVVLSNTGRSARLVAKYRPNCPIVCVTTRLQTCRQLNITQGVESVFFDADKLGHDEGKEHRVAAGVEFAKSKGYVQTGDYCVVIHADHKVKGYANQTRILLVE
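0.1 nM LmPK, 0.5 mM PEP, 0.1 mM ADP; 50 mM imidazole pH 7.2, 7 mM MgCl2, 50 mM KCl; 1 h RT. Kinase-Glo luminescence readout, normalized to no-enzyme (full inhibition) and uninhibited wells.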
Shiga toxin inh: inhibitors of Shiga toxin in Vero cells. Vero cells, Shiga toxin protein synthesis inhibition reporter. inhibition, % at 38.7 µM. 9.2% of 290,000 active. AID 2315; in the data active = inhibition mostly above about 28%, no sharp cut-off; inactive = mostly below about 43%; note: 0% is about no effect
Pf growth 96h: P. falciparum growth inhibition at 96 hour, primary screen for plastid delayed-death inhibitors. P. falciparum luciferase reporter growth, 96 h. Potency, µM (top dose mostly 28.7 µM), inactives show top-dose activity change, negative = inhibition, usual class: inhibitors. 6.9% of 320,000 active; note: potency is the fitted concentration of half-maximal effect; % is set by controls: 0 for no effect and ±100 for the full control effect
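Delayed-death screen, second-generation endpoint: infected erythrocytes, 2% hematocrit, 0.05% parasitemia final; 96 hours at 37 C, 5% CO2; luciferase detection reagent; luminescence decrease equals reduced growth.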
Cycloheximide cs: counter-screen for Shiga toxin inhibitors: cycloheximide protein synthesis inhibition; 12% of 300,000 active; AID 2314; max response, %; cell reporter, cycloheximide protein synthesis inhibition counterscreen; in the data active = max response mostly above about 13%, no sharp cut-off; inactive = mostly below about 14%; note: read at 38.3 µM for the half of the compounds with a filed dose; 0% is about no effect
Pf growth 48h: P. falciparum growth inhibition at 48 hours (one generation) | P. falciparum luciferase growth in erythrocytes, 48 h | Potency, µM (top dose mostly 28.7 µM), inactives show at the top dose activity change, negative = inhibition, hits mostly inhibitors | 5.9% of 310,000 active | AID 504832; note: potency is the fitted concentration of half-maximal effect; % is set by controls: 0 for no effect and ±100 for the full control effect
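Firefly luciferase activity from engineered P. falciparum reports growth; inhibitors lower the luminescent signal. Cultures contained 2% hematocrit erythrocytes at 0.1% final parasitemia.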
Starred values were filed as active, the others as inactive; ? = inconclusive; / = not tested or not shown; + = active, no number; [ ] = dose if it differs, or a comment. Most compounds without a hit are left out; they make up all but 22% or so of the library. Unless noted, calls come from the whole dose curve; as a rule, active = well fitted inhibition curve with a large enough effect; inconclusive = small, poorly fitted or top-dose-only effect, or another doubt; inactive = no such curve, though single readings can be large or run the other way.

SMILES	LmPK inh	Shiga toxin inh	Pf growth 96h	Cycloheximide cs	Pf growth 48h
COc1ccc(OC)c(CN2CCN(Cc3cc(OC)c(OC)c(OC)c3)CC2)c1	8%	/	13µM*	-2	0%
CC(C)(C)C(=O)NCc1ccc(C(=O)CSc2nnc(-c3ccncc3)n2C2CC2)s1	/	/	-26%	/	?
CN(C(=O)CCNC(=O)Cn1cnc2ccccc2c1=O)c1ccccc1F	-6%	17	0%	1	28%
C=CCN1C=C2C(=O)C(C)(OC(=O)CCC(=O)OC)C(=O)C(Br)=C2C=C1c1ccc(OC)cc1 (stereo not drawn)	-7%[11.5 µM]	-3	?	3	15µM*
CCOc1ccc(CC(=O)Nc2c3c(nn2C(C)(C)C)CS(=O)(=O)C3)cc1	5%	-19	-24%	-4	-11%
CCN(CC)S(=O)(=O)c1ccc(N2CCOCC2)c(NC(=O)c2ccc(N3CCCC3=O)cc2)c1	/	/	15µM*	/	7.4µM*
CCOc1ccc(S(=O)(=O)NCc2ccc(OC)cc2)c2cccnc12	-3%	-11	-6%	-1	9%
O=C1CC(N2CCOCC2)C(=O)N1c1ccc(Cl)cc1 (stereo not drawn)	1%	-6	0%	-4	7.4µM*
CCCC(=O)Nc1ccc(NC(=O)c2cccc(OC)c2)cn1	-12%	-3	?	1	21%
CC(=O)C(c1ccccc1)C(c1ccccc1)C(C)[N+](=O)[O-] (stereo not drawn)	4%	-7	-27%	-1	?
COc1ccc(N/N=C(C)/C(=N/O)C(=O)Nc2ccccc2)cc1	?	74*	80%	29*	54%
O=C(Nc1cccc2cccnc12)c1ccc2c(c1)OCCO2	-4%	115*	40%	67*	/
C/C(=N\NC(=O)c1ccc2ccccc2c1)c1cccs1	-2%	94*	-14%	45*	153%
O=C(Nc1nc2c(F)cccc2s1)c1ccc([N+](=O)[O-])o1	-5%	9	?	11*	?
O=C1c2cccc3cccc(c23)C(=O)N1CCCc1n[nH]c(=S)n1-c1ccccc1	-5%	-3	20%	-3	-11%
COc1ccc(Cl)cc1NC(=O)c1ocnc1C	5%	-15	1µM*	-4	-2%
NC(=O)c1cc(S(=O)(=O)N2CCc3ccccc3C2)cs1	-1%	-5	44%	-1	-6%[0.00184 µM]
COc1cc(/C(C)=N/NC(=O)C(O)(c2ccccc2)c2ccccc2)ccc1O	2%	3	-1%	11	-2%
COc1ccc(C(=O)COC(=O)c2cccc(-n3cnnn3)c2)c(OC)c1	/	/	136%	/	181%
COc1ccccc1CN1CCN(C(CC(C)C)c2nnnn2Cc2cccs2)CC1 (stereo not drawn)	0%	-1	58%	4	13µM*
Cc1nnc(SCc2ccc([N+](=O)[O-])cc2)o1	0%	-1	3%	2	44%
O=C(Nc1nc(-c2cccs2)cs1)c1cc2ccccc2oc1=O	2%	8	59%	1	69%
CCOc1ccc(C2C(C#N)=C(N)Oc3cc(C)n(CCN4CCOCC4)c(=O)c32)cc1OCC (stereo not drawn)	0%	-5	17%	-4	13%
O=C(NC1CCCCCCC1)c1ccc(F)cc1	-7%	71*	43%	46*	-9%
Cc1ccc(NC(=O)/C=C/C(=O)O)c(NC(=O)c2ccccc2)c1	3%	-2	17%	-1	22%
SMILES	LmPK inh	Shiga toxin inh	Pf growth 96h	Cycloheximide cs	Pf growth 48h
Cc1cccc(Cn2nnc3c2C(=O)c2ccccc2C3=O)c1	-5%	+	2.9µM*	27*	?
CSc1nncn1/N=C/c1ccc2c(c1)OCO2	-4%	-1	?	16	-10%
COCCn1c(SCC(=O)Nc2cc(C)on2)nc2c(c1=O)SCC2	-10%	-27	8%	-2	-4%
CC(=O)c1c(C)[nH]c(C(=O)CSc2nnc(-c3ccc(Cl)cc3)n2CC2CCCO2)c1C (stereo not drawn)	4%	-14	5.9µM*	10	/
COc1cc(SC)ccc1C(=O)N1CCN(Cc2ccc3c(c2)OCO3)CC1	3%	-7	-65%	-3	-27%
O=C1NCC(COc2ccc([N+](=O)[O-])cc2)O1 (stereo not drawn)	0%	-7	22%	2	27%
c1ccc(-c2n[nH]c3ccccc23)cc1	6%	-39	?	15	28%
COc1cc(C(=S)N2CCCC2)cc(OC)c1O	9%	16	19%	2	/
CC1(C)NC(=O)N(CCOCCOc2c(Cl)cc(Cl)cc2Cl)C1=O	4%	-9	-11%	-5	/
